# Where a name gives a salt, the structure may show the parent alone. ± gives the standard deviation of the averaged measurements.
# System: iBMDM (immortalised mouse bone-marrow-derived macrophages), LPS-stimulated
# Experiment: mitochondrial superoxide (MitoSOX fluorescence) fold increase over unstimulated control; higher = more LPS-induced mitochondrial ROS (less inhibition)
# Settings: inhibitor concentration: 500 nM, LPS: 100 ng/ml
# Outline: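 Immortalised mouse bone-marrow-derived macrophages in black 96-well plates were kept in phenol-red-free 1% FCS/DMEM for 20 h, pretreated 30 min with kinase inhibitors (500 nM), loaded with 1 μM MitoSox for 10 min and then given LPS (100 ng/ml). Fluorescence at excitation/emission 510/580 nm was read on a ClarioStar plate reader every 60 min for 4 h, with wells in triplicate. Mitochondrial superoxide is given as fold induction over untreated macrophages, averaged across replicates.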
Compound,mitochondrial superoxide (time after LPS: 1 h),mitochondrial superoxide (time after LPS: 2 h),mitochondrial superoxide (time after LPS: 4 h)
COc1cc2ncc(-c3ccccc3)nc2cc1OC [Tyrphostin AG 1296],1.469 ± 0.014,1.47 ± 0.017,1.58 ± 0.021
O=C1NC(=O)C(c2ccccc2[N+](=O)[O-])=C1Nc1ccc(O)c(Cl)c1,1.12 ± 0.024,1.45 ± 0.084,1.63 ± 0.063
Cc1cc2c(F)c(Oc3ncnn4cc(OC[C@@H](C)OC(=O)[C@H](C)N)c(C)c34)ccc2[nH]1,1.37 ± 0.023,1.46 ± 0.058,1.53 ± 0.016
Cc1c(CN2CCN(C(=O)[C@H](C)O)CC2)sc2c(N3CCOCC3)nc(-c3cnc(N)nc3)nc12,1.266 ± 0.011,1.44 ± 0.057,1.5 ± 0.061
Nc1ccc(-c2ccc3ncc4ccc(=O)n(-c5cccc(C(F)(F)F)c5)c4c3c2)cn1 [Torin 2],1.18 ± 0.042,1.17 ± 0.05,1.24 ± 0.1
Cn1cc(-c2ccc3nnc(C(F)(F)c4ccc5ncccc5c4)n3n2)cn1,1.4 ± 0.062,1.44 ± 0.015,1.5 ± 0.019
COc1cc2ncnc(Oc3cccc(NC(=O)Nc4cc(C(C)(C)C(F)(F)F)on4)c3)c2cc1OC,1.36 ± 0.027,1.562 ± 0.0063,1.59 ± 0.025
Nc1nc(N)c2nc(-c3cccc(O)c3)c(-c3cccc(O)c3)nc2n1,1.18 ± 0.049,1.23 ± 0.1,1.4 ± 0.12
N#CCNC(=O)c1ccc(-c2ccnc(Nc3ccc(N4CCOCC4)cc3)n2)cc1,1.05 ± 0.071,1.17 ± 0.017,1.27 ± 0.13
COc1ccc(F)c(F)c1C(=O)c1cnc(NC2CCN(S(C)(=O)=O)CC2)nc1N,1.28 ± 0.081,1.57 ± 0.13,1.8 ± 0.14
C[C@H](NC(=O)/C(C#N)=C/c1cccc(Br)n1)c1ccccc1,1.21 ± 0.039,1.368 ± 0.011,1.5 ± 0.04
O=C1NC(=O)C(=Cc2ccc(-c3ccc(F)cc3)o2)S1 (stereo in doubt),1.28 ± 0.044,1.55 ± 0.089,1.65 ± 0.081
Cc1ccc(NC(=O)c2ccc(CN3CCN(C)CC3)cc2)cc1Nc1nccc(-c2cccnc2)n1 [Imatinib (STI571)],1.28 ± 0.061,1.39 ± 0.18,1.49 ± 0.12
"Cc1[nH]c(/C=C2\C(=O)Nc3ccccc32)c(C)c1CCC(=O)O [TSU-68 (SU6668, Orantinib)]",2.12 ± 0.096,2.2 ± 0.093,2.16 ± 0.12
O=C(NOC[C@H](O)CO)c1ccc(F)c(F)c1Nc1ccc(I)cc1F,1.589 ± 0.0074,1.64 ± 0.044,1.71 ± 0.083
COc1ccc(C(=O)Nc2sc3c(c2C(N)=O)CCCC3)cc1OC,1.42 ± 0.034,1.49 ± 0.045,1.64 ± 0.03

Compound,mitochondrial superoxide (time after LPS: 1 h),mitochondrial superoxide (time after LPS: 2 h),mitochondrial superoxide (time after LPS: 4 h)
CCN(CC)CCNC(=O)c1c(C)[nH]c(/C=C2\C(=O)Nc3ccc(F)cc32)c1C [Sunitinib Malate],1.61 ± 0.057,1.73 ± 0.072,1.7 ± 0.099
COc1ccc2cc(-c3nc(-c4ccc([S+](C)[O-])cc4)[nH]c3-c3ccncc3)ccc2c1 (stereo not drawn) [Tie2 kinase inhibitor],0.981 ± 0.069,1.09 ± 0.058,1.19 ± 0.036
CCN1CCN(c2ccc(Nc3cc(N(C)C(=O)Nc4c(Cl)c(OC)cc(OC)c4Cl)ncn3)cc2)CC1,1.2 ± 0.021,1.24 ± 0.035,1.35 ± 0.06
Cc1ccccc1CN1C2=NCCN2C(=O)C2=C1CCN(Cc1ccccc1)C2,1.16 ± 0.042,1.27 ± 0.036,1.34 ± 0.13
COc1cc2ncnc(Nc3ccc(O)c(Br)c3)c2cc1OC,1.04 ± 0.047,1.04 ± 0.082,1.07 ± 0.12
Cc1cn(-c2cc(NC(=O)c3ccc(C)c(Nc4nccc(-c5cccnc5)n4)c3)cc(C(F)(F)F)c2)cn1 [Nilotinib (AMN-107)],1.45 ± 0.049,1.53 ± 0.07,1.65 ± 0.1
CN1CCN(CCOc2cc(OC3CCOCC3)c3c(Nc4c(Cl)ccc5c4OCO5)ncnc3c2)CC1 [Saracatinib (AZD0530)],1.516 ± 0.0097,1.63 ± 0.047,1.85 ± 0.073
O=C(NCc1ccccc1)c1csc(Nc2ccncn2)n1 [Thiazovivin],1.11 ± 0.012,1.2 ± 0.078,1.29 ± 0.11
Nc1nc(NCCNc2ncc(-n3ccnc3)c(-c3ccc(Cl)cc3Cl)n2)ccc1[N+](=O)[O-],1.17 ± 0.042,1.23 ± 0.024,1.31 ± 0.056
O=C(Nc1cccc(Cl)c1)Nc1ncc(CCNc2ncnc3ccsc23)s1 [SNS-314 Mesylate],1.32 ± 0.029,1.36 ± 0.048,1.42 ± 0.08
N#Cc1c(O)c2c(-c3ccc(-c4ccccc4O)cc3)csc2[nH]c1=O,1.3 ± 0.051,1.43 ± 0.023,1.52 ± 0.034
Cc1nc(N)sc1-c1ccnc(Nc2ccc(N3CCOCC3)cc2)n1,1.49 ± 0.063,1.55 ± 0.023,1.7 ± 0.02
N#Cc1c(Oc2ccc(F)c(NC(=O)Cc3cccc(C(F)(F)F)c3)c2)ccc2nc(NC(=O)C3CC3)sc12,1.35 ± 0.087,1.49 ± 0.076,1.66 ± 0.076
Cn1cc(-c2cnn3c(N)c(Br)c([C@@H]4CCCNC4)nc23)cn1,1.12 ± 0.091,1.4 ± 0.22,1.54 ± 0.11
Cc1[nH]nc2ccc(-c3cncc(OC[C@@H](N)Cc4ccccc4)c3)cc12,1.24 ± 0.1,1.43 ± 0.11,1.68 ± 0.098
